In PubChem BioAssay:
Values without a mark were called inactive. Where a call stands in place of a potency, no number is given. For some assays here: Potency and affinity values are given separately. Activity calls are given as the source filed them. Unless noted, the rule behind the calls is not given here.

Columns and labels:
[1] = antimalarial activity against Dd2 strain (AID 2302;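 active = growth inhibition above 50% at the single 2 µM test dose, taken to imply half-maximal potency below 2 µM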); settings: P. falciparum Dd2 in RBCs, LDH growth readout, 72 h; at 2 µM; active compounds read high
[2] = HepG2 cytotoxicity, primary screen, cytotoxicity control for P. falciparum antimalarial project, cell-based, ATP luminescence (AID 2303;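 active = inhibition above 50%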); settings: HepG2 viability, 24-48 h, at 10 µM, active compounds read high
[3] = target: L-lactate dehydrogenase (Plasmodium falciparum (isolate CDC / Honduras)) (UniProt Q27743); test: PfLDH activity inhibition – cell lysate, 3D7 strain, counter-screen for P. falciparum growth inhibition project (AID 2304); settings: P. falciparum 3D7 crude extract, LDH APAD/NBT absorbance; at 2 µM; active compounds read high
[4] = inhibition of 3D7 malaria parasite growth – strain 3D7 (AID 2306); settings: P. falciparum 3D7 erythrocytic growth, LDH absorbance, 72 h; at 2 µM; active compounds read high
[5] = target: Calcium-dependent protein kinase 1 (Plasmodium falciparum (isolate 3D7)) (UniProt P62344); test: PfCDPK1 kinase inhibitors, biochemical, TCAMS library (AID 1159585; cut-off not given, nearly all actives have IC50 up to about 0.98 µM;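 note: inhibitors leave more ATP so luminescence rises with inhibition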); settings: recombinant PfCDPK1, Kinase-Glo ATP depletion luminescence
[6] = target: Plasmodium falciparum protein kinase 6 (PK6, PF3D7_1337100) (UniProt Q8IDW1); test: PfPK6 kinase inhibitors, biochemical, TCAMS library (AID 1159586); settings: recombinant PfPK6, Kinase-Glo ATP depletion luminescence
[7] = target: Protein kinase 7 (PK7), Plasmodium falciparum 3D7 (PF3D7_0213400) (UniProt Q7YTF7); test: inhibition of Plasmodium PK7 catalytic activity – biochemical, TCAMS antimalarial set, Kinase-Glo luminescence (AID 1159587); settings: recombinant PfPK7, Kinase-Glo ATP depletion luminescence
[8] = target: Calcium-dependent protein kinase 4 (Plasmodium falciparum (isolate 3D7)) (UniProt Q8IBS5); test: PfCDPK4 kinase inhibitors, biochemical, TCAMS library (AID 1159588; cut-off not given, nearly all actives have IC50 up to about 0.91 µM); settings: recombinant PfCDPK4, Kinase-Glo ATP depletion luminescence
Chain of Calcium-dependent protein kinase 4 (Plasmodium falciparum (isolate 3D7)) (Q8IBS5 whole entry, looked up): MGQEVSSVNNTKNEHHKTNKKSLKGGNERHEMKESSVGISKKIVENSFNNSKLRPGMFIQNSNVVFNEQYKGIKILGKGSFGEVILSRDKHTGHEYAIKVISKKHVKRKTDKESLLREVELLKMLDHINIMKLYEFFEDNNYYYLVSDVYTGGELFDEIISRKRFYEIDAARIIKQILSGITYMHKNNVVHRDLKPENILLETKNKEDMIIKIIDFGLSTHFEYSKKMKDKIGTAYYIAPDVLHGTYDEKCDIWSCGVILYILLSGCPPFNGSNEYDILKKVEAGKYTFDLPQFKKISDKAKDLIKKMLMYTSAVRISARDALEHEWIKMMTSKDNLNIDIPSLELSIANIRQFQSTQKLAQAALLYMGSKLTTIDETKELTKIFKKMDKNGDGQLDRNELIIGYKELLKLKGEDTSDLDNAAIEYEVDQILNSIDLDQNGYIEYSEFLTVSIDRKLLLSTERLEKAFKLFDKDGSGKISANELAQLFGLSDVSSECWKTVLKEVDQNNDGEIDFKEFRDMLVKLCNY

Chain of Plasmodium falciparum protein kinase 6 (PK6, PF3D7_1337100) (Q8IDW1 1-305): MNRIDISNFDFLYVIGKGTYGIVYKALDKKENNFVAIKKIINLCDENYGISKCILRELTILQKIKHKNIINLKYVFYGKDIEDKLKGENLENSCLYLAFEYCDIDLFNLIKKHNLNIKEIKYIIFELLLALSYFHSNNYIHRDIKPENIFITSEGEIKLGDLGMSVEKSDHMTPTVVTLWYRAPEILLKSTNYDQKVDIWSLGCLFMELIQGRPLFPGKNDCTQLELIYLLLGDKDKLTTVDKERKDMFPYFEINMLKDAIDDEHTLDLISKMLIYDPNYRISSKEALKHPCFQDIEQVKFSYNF
Chain of Calcium-dependent protein kinase 1 (Plasmodium falciparum (isolate 3D7)) (P62344 whole entry, looked up): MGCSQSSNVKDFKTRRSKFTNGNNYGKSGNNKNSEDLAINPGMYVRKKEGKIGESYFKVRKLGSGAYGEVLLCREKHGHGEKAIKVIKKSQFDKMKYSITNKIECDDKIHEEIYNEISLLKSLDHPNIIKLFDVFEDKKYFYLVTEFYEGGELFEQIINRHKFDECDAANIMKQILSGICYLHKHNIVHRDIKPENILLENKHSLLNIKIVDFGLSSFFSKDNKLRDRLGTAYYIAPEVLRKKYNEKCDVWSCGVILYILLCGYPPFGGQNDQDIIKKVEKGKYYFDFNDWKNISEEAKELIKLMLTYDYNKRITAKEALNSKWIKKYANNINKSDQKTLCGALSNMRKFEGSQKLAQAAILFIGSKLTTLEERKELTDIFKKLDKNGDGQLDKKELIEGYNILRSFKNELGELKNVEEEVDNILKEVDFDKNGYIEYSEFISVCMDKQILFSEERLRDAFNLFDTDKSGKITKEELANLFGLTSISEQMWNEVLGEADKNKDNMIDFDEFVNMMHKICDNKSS
Chain of Protein kinase 7 (PK7), Plasmodium falciparum 3D7 (PF3D7_0213400) (Q7YTF7 1-343): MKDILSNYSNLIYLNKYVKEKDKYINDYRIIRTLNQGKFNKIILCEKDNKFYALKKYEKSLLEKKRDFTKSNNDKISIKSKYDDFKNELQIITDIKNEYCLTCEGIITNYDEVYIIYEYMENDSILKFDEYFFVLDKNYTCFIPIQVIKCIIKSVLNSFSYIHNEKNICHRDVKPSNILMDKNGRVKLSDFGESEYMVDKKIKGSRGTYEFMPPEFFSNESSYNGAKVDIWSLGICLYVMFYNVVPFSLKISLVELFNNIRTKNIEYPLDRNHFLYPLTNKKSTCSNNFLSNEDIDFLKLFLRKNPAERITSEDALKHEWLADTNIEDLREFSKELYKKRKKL
Chain of L-lactate dehydrogenase (Plasmodium falciparum (isolate CDC / Honduras)) (Q27743 whole entry, looked up): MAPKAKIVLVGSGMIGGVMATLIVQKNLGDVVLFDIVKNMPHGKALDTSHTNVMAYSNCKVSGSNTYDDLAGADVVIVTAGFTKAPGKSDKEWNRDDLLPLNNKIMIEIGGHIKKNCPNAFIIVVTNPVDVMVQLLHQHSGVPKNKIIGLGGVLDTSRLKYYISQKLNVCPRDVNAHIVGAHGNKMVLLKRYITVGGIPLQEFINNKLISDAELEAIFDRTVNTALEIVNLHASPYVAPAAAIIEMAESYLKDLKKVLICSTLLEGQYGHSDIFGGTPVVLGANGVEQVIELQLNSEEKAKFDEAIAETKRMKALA

Structure (SMILES)	growth inhibition [1]	inhibition [2]	inhibition [3] [%]	growth inhibition [4]	outcome [5]	outcome [6]	outcome [7]	outcome [8]
Cc1ccc2nc(C)cc(NN=Cc3ccccc3Cl)c2c1	62% (active)	6%	-2	100% (active)	inactive	inactive	inactive	inactive
CCOc1c(Br)cc(Br)cc1CNCCCCNc1nc2ccccc2[nH]1	37%	25%	-4	101% (active)	inactive	inactive	inactive	inactive
COc1cccc(-c2ccc(NC(=O)C3CCCN(Cc4cccc(OC)c4O)C3)cc2)c1 (stereo not given)	78% (active)	13%	1	98% (active)	inactive	inactive	inactive	inactive
CCCCCCNC(=O)C1Cc2c([nH]c3ccc(C)cc23)C2(CCN(Cc3ccccc3)CC2)N1 (stereo not given)	25%	25%	6	84% (active)	inactive	inactive	inactive	inactive
Cc1ccc2nc(C)cc(NN=CC=Cc3ccccc3)c2c1	28%	0%	4	92% (active)	inactive	inactive	inactive	inactive
Cc1ccc(C(=O)NC2CC2)cc1-c1ccc2c(cnn2S(=O)(=O)c2ccc(F)cc2)c1	69% (active)	7%	-2	93% (active)	inactive	inactive	inactive	inactive
O=C(NCC1CCC(C(=O)NCc2cccc(C(F)(F)F)c2)CC1)c1ccc(O)c(-c2ccc(Cl)c(Cl)c2)c1 (stereo not given)	41%	5%	0	98% (active)	inactive	inactive	inactive	inactive
CCNc1cc(C(=O)N[C@@H](Cc2ccco2)[C@H](O)CNC2CCCCC2)cc(N2CCCCS2(=O)=O)c1	57% (active)	14%	3	91% (active)	inactive	inactive	inactive	inactive
Cc1cccc2[nH]c(-c3ccc(-c4ccc(CN5CCN(CCN6CCOCC6)CC5)cc4)cc3)nc12	74% (active)	49%	-1	98% (active)	inactive	inactive	inactive	inactive
CN1CCc2ccc(NC(=O)Nc3cccc([N+](=O)[O-])c3)cc2C1	3%	-5%	0	87% (active)	inactive	inactive	inactive	inactive
N#Cc1ccc(N(CCOC(=O)c2ccccc2)Cc2ccccc2C(F)(F)F)cc1C(F)(F)F	67% (active)	6%	-1	92% (active)	inactive	inactive	inactive	inactive
CN1CCCC(CN2CCN(Cc3cccc(-c4csc(-c5nc6ccccc6[nH]5)c4)c3)CC2)C1 (stereo not given)	100% (active)	65% (active)	-4	100% (active)	inactive	inactive	inactive	inactive
CNS(=O)(=O)Cc1ccc(Nc2nccc(Nc3cccc4c3cnn4C(=O)Nc3ccccc3)n2)cc1	5%	45%	1	89% (active)	inactive	inactive	inactive	inactive
Cc1cc(OCCN2CCCCC2)ccc1NC(=O)c1cccc2c(=O)n(Cc3ccc(Cl)cc3)cnc12	56% (active)	100% (active)	0	88% (active)	inactive	inactive	inactive	inactive
O=C1CCCN1CCCNCc1ccc(-c2ccc(-c3nc4ccc(C(F)(F)F)cc4[nH]3)cc2)cc1	98% (active)	10%	-5	101% (active)	inactive	inactive	inactive	inactive
Cc1ccc(NC(=O)NC2CCN(c3ccnc4ccccc34)CC2)cc1	52% (active)	21%	-6	97% (active)	inactive	inactive	inactive	inactive
COc1ccc(CCN(C)CCc2ccc(NC(=O)c3cccc4c(=O)c5ccccc5sc34)cc2)cc1	33%	24%	-2	95% (active)	inactive	inactive	inactive	inactive
O=C(/C=C/c1ccc(Cl)c(Cl)c1)NCCCCCCN1CCCN(C(=O)Nc2ccc(Cl)c(Cl)c2)CC1	8%	25%	-1	100% (active)	inactive	inactive	inactive	inactive
CCCC(C)Nc1nc(C)cc(N[C@@H](Cc2ccccc2)C(=O)NCCc2ccccc2)n1 (stereo not given in full)	68% (active)	11%	-3	97% (active)	inactive	inactive	inactive	inactive
CC(C)c1ccc(CN2CCC(CNC(=O)c3cc(-c4cccc(F)c4)cs3)C2)cc1 (stereo not given)	46%	59% (active)	5	100% (active)	inactive	inactive	inactive	inactive

Structure (SMILES)	growth inhibition [1]	inhibition [2]	inhibition [3] [%]	growth inhibition [4]	outcome [5]	outcome [6]	outcome [7]	outcome [8]
CC(C)N(Cc1cnc2nc(N)nc(N)c2n1)c1ccc(Cl)c(Cl)c1	98% (active)	63% (active)	-3	101% (active)	inactive	inactive	inactive	inactive
CCN(CC)CCOc1ccc(C(O)(C#CC(O)(c2ccc(Br)cc2)c2ccc(OCCN(CC)CC)cc2)c2ccc(Br)cc2)cc1 (stereo not given)	99% (active)	99% (active)	7	99% (active)	inactive	inactive	inactive	inactive
COc1cc(Cc2cnc(N)nc2N)ccc1OCc1ccc(F)c(F)c1	31%	10%	3	90% (active)	inactive	inactive	inactive	inactive
Oc1ccc(CCNc2nc(NCCCOc3ccccc3-c3cccc(C(F)(F)F)c3)nc(N3CCNCC3)n2)cc1	5%	24%	-1	93% (active)	inactive	inactive	inactive	inactive
COc1cccc(CN2CCCC(CCC(=O)Nc3ccc(C(F)(F)F)cc3)C2)c1O (stereo not given)	97% (active)	15%	-2	98% (active)	inactive	inactive	inactive	inactive
Cc1cc(NN=Cc2ccccc2F)c2cccc(C)c2n1	14%	7%	-2	102% (active)	inactive	inactive	inactive	inactive
Cn1nc(-c2ccc(NC(=O)Nc3cc(C(F)(F)F)ccc3F)cc2)c2cnc(NCCCCN3CCCC3)nc21	74% (active)	88% (active)	-3	98% (active)	inactive	inactive	inactive	inactive
COc1ccccc1C1CCN(C2CCC(NC(=O)/C=C/c3cc(F)c(F)cc3F)CC2)CC1 (stereo not given)	0%	39%	-5	85% (active)	inactive	inactive	inactive	inactive
COc1ccc(N2CCN(C(CNC(=O)C3CCCCC3)c3ccc4c(c3)OCO4)CC2)cc1 (stereo not given)	83% (active)	1%	-1	92% (active)	inactive	inactive	inactive	inactive
Clc1ccc(Nc2nc(NCc3ccccc3)nc(N/N=C/c3ccccn3)n2)cc1	91% (active)	41%	3	99% (active)	inactive	inactive	inactive	inactive
CN1CCN(c2ccnc3ccc(NC(=O)Nc4ccc5c(c4)CCCC5=O)cc23)CC1	90% (active)	8%	4	101% (active)	inactive	inactive	inactive	inactive
O=C(O[C@@H]1CN[C@H](C#Cc2cc3ncnc(Nc4ccc5c(cnn5Cc5cccc(F)c5)c4)c3s2)C1)N1CCCC1	56% (active)	9%	-3	86% (active)	inactive	inactive	inactive	inactive
CN(C)C=Nc1ccc(OCCCCCCOc2ccc(N=CN(C)C)cc2)cc1	94% (active)	26%	6	101% (active)	inactive	inactive	inactive	inactive
Cc1c(Cl)cccc1S(=O)(=O)Nc1ccc(CCN2CCC(N)CC2)cc1	4%	23%	0	90% (active)	inactive	inactive	inactive	inactive
CC1(C)C(=O)Nc2ccc3c(c21)CC1SC(=O)NN=C31 (stereo not given)	92% (active)	6%	-1	96% (active)	inactive	inactive	inactive	inactive
CN(CCCCCN1CCC(NC(=O)Nc2ccc(Oc3ccccc3)cc2)C1)C(=O)/C=C/c1ccc(Cl)c(Cl)c1 (stereo not given)	14%	50% (active)	-2	98% (active)	inactive	inactive	inactive	inactive
Cc1nc2ccc3ccc(CNc4ccc(C(=O)CC(CCC(=O)O)C(=O)O)cc4)cc3c2c(=O)[nH]1 (stereo not given)	96% (active)	51% (active)	-1	95% (active)	inactive	inactive	inactive	inactive
COc1ccc(Cl)cc1N1CCN(CCCNC(=O)c2ccc(-c3nc4cc(Cl)c(Cl)cc4[nH]3)c(C)c2)CC1	-1%	4%	2	101% (active)	inactive	inactive	inactive	inactive
O=c1sn(-c2csc3ccccc23)c2ccccc12	54% (active)	14%	-6	94% (active)	inactive	inactive	inactive	inactive
CC(O)C1CCCCN1C(=O)c1cccc(-c2ccc(-c3nc4ccc(F)cc4[nH]3)cc2)c1 (stereo not given)	99% (active)	46%	-6	101% (active)	inactive	inactive	inactive	inactive
